High-throughput results deposited in PubChem BioAssay by several laboratories.
Hits are enriched below; roughly 4.2% of the tested compounds scored in any of these assays.
Wnt bcat act: Wnt/beta-catenin pathway activators, primary screen, cell-based, plate reader, single point | actives 1.2% (n = 300,000) | Wnt/beta-catenin reporter cell assay, activator | AID 743398, 2014 | activation, % at 9.35 µM; in the data active = activation above about 30%, passing the limit was not always enough; inconclusive = no clear call, values can overlap the other calls
esBAF inh: Bmi1 luciferase reporter increase in mESCs, primary screen, esBAF inhibitor project, mouse ES cells, Bmi1 luciferase knock-in, single point; 24 h; 100% = twice the neutral-well signal; reporter increase, % at 12.5 µM; actives 2% (n = 350,000); AID 602393, 2012; in the data active = activation above about 40%; inconclusive = no clear call, values can overlap the other calls;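 also: a rise in the Bmi1 reporter signal indicates esBAF inhibition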
MITF act: activators of MITF-driven TRPM1 promoter reporter, primary screen, cell-based, SK-MEL-5, luciferase, single point | SK-MEL-5 TRPM1-promoter luciferase, 24 h; % of positive control, neutral wells = 0 | activation, % at 12.5 µM | actives 0.75% (n = 300,000) | AID 588334, 2011;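 active = mean activation of at least 80% with every replicate also reaching 80%; inconclusive = mean reaches 80% but some replicate falls short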
GAA850 FXN act: FXN promoter activators, primary screen, cell-based, luciferase luminescence, HEK293 lucGAA850; HEK293 lucGAA850 FXN promoter luciferase reporter, 24 h; percent of 10 µM SAHA response; activation, % at 6 µM; actives 0.56% (n = 360,000);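 active = activation above the average of all compounds screened plus 3 SD, cutoff fixed separately per campaign, cut at about 7.5% in these data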
AHR activator: AHR activators, primary screen, cell-based, luminescence, luciferase reporter, human; actives 2.5% (n = 320,000); Aryl hydrocarbon receptor (Homo sapiens), P35869; activation, % at 5 µM; AHR-responsive luciferase reporter cells; in the data active = activation above about 47%
Hits are given with their value; i = inactive; ? = inconclusive; nt = not tested or not shown.

SMILES	Wnt bcat act	esBAF inh	MITF act	GAA850 FXN act	AHR activator
COC(=O)CSC1=NS(=O)(=O)c2ccccc21	nt	nt	i	i	i
CC(C)(C)c1ccc(C(=O)c2cn[nH]c2-c2ccccc2O)cc1	i	63	i	i	i
O=C(Nc1cccc(-c2csc(Nc3ccc(Cl)cc3)n2)c1)c1cc([N+](=O)[O-])cc(C(F)(F)F)c1	i	i	i	i	56
COc1ccc(NC(=O)c2cc(C)on2)cc1OC	nt	i	i	i	i
C[C@@H]1CN([C@H](C)CO)C(=O)c2cc(-c3ccccc3)cnc2O[C@H]1CN(C)Cc1cccnc1	nt	i	nt	nt	nt
CCCOc1ccc(C(=O)Nc2ccccc2[N+](=O)[O-])cc1	nt	63.8	i	i	i
O=C(/C=C/Nc1ccccc1F)c1cccs1	i	nt	i	i	57.1
Cc1cc(C)c2c(N)c(C(=O)NC3CC3)sc2n1	nt	nt	i	i	i
Cc1cccc(N/N=C2/COC(C)(C)CC2=O)c1	nt	i	i	i	i
CNC[C@@H]1OCCCC[C@H](C)Oc2ccc(NS(=O)(=O)c3ccc(F)cc3)cc2C(=O)N([C@H](C)CO)C[C@@H]1C	nt	i	nt	nt	nt
O=C(NCc1cccc(F)c1)[C@@H]1[C@@H](CO)[C@@H]2Cn3c(ccc(-c4ccccc4)c3=O)[C@H]1N2CC1CC1	nt	i	nt	nt	nt
Cc1[nH]n(-c2ccccc2)c(=O)c1N=Nc1ccc2c(c1)OCO2	50	64	i	i	i
C[C@@H]1CN([C@H](C)CO)C(=O)c2cc(NC(=O)Cc3cn(C)c4ccccc34)ccc2O[C@H]1CN(C)C(=O)Nc1ccc(C(F)(F)F)cc1	nt	i	nt	nt	nt
Nc1nc2n[nH]nc2c(=O)[nH]1	i	103	i	i	i
Cn1c(C(=O)NCCC2=CCCCC2)cc2c(=O)n3ccccc3nc21	nt	44	i	i	i
C/C(=N\Nc1nnc2c3ccccc3n(C)c2n1)c1ccc(C)o1	i	nt	i	i	88.1
CCOc1ccc2nc(SCC(=O)c3ccc(Cl)s3)sc2c1	nt	nt	i	i	i
O=C(C[C@H]1CC[C@@H]2[C@H](COC[C@@H](O)CN2C(=O)c2ccccn2)O1)NC1CCC1	nt	i	nt	nt	nt
COc1ccc(CN(C)C[C@H]2Oc3ccc(NC(=O)CCC(F)(F)F)cc3C(=O)N([C@@H](C)CO)C[C@H]2C)cc1	nt	i	nt	nt	nt
O=C(NNC(=S)Nc1ccc(Cl)cc1)c1cccs1	i	nt	i	i	i
CCC(CC)c1nnc(NC(=O)c2ccc3c(c2)OCO3)s1	i	58	i	i	64
COC(=O)c1ccc(C(=O)N=c2sccn2C)cc1	i	59.6	83.0	i	i
O=C(Nc1ccc2c(c1)OCCO2)c1ccc(Cl)c(Cl)c1	i	i	i	i	i
COc1cccc(OCc2cc(C(=O)N3CCN(c4ccccc4OC)CC3)no2)c1	37	77	83	i	i
N#Cc1ccccc1OCC(=O)NC1CCCCCC1	i	46.0	nt	i	nt
SMILES	Wnt bcat act	esBAF inh	MITF act	GAA850 FXN act	AHR activator
O=C(C[C@@H]1CC[C@H](NC(=O)Nc2ccc(C(F)(F)F)cc2)[C@@H](CO)O1)NCc1cc(F)cc(F)c1	nt	i	nt	nt	nt
Cc1nn(-c2ccc(Cl)cc2)c2sc(C(=O)N3CCN(c4ccccn4)CC3)cc12	i	i	i	i	76.8
CC(=C/c1ccccc1)/C=N/NC(=O)c1cccs1	i	nt	nt	i	i
CC(C)NC(=O)Nc1ccc2c(c1)CC(=O)N([C@@H](C)CO)C[C@H](C)[C@@H](CN(C)C(=O)Nc1cccc3ccccc13)O2	nt	i	nt	nt	nt
Cc1ccc(-c2nc3ccc(NS(=O)(=O)c4ccccc4)cc3[nH]2)o1	i	77.8	i	i	i
c1ccc(-c2ccc(C(c3ccccc3)n3ccnc3)cc2)cc1 (configuration not stated)	i	i	i	i	48
CC(C)NC(=O)Nc1cccc2c1O[C@@H](CN(C)Cc1ccncc1)[C@@H](C)CN([C@@H](C)CO)C2=O	nt	i	nt	nt	nt
COc1ccc(/C=C/C(=O)c2ccc([N+](=O)[O-])o2)cc1OC	i	nt	nt	nt	i
c1ccc2c(-c3csc(-c4ccncc4)n3)c[nH]c2c1	i	52	126	i	58
CN1CCN(c2ccc(C(=O)c3cn(-c4ccc(F)c(Cl)c4)nn3)cc2)CC1	i	i	i	i	i
CCC(=O)Nc1ccc2c(c1)C(=O)N(C)C[C@H](OC)[C@H](C)CN(C(=O)COC)[C@H](C)CO2	nt	i	nt	nt	nt
CC1=Nn2c(nnc2-c2cc(-c3ccccc3)n[nH]2)SC1	i	i	i	i	79
CC(OC(=O)c1ccc(Br)o1)C(=O)Nc1ccc2c(c1)OCCO2 (configuration not stated)	i	i	i	i	i
